Inconclusive results are not listed. Activity calls are given as the source filed them. Rule for the calls: active = hit-call score of the fitted dose curve at least 0.9, where 1 is the maximum; inconclusive = response in the unintended direction; inactive = score below 0.9.

Chain of human Vitamin D Receptor (VDR), VDR (gene 7421) (P11473 whole entry, looked up): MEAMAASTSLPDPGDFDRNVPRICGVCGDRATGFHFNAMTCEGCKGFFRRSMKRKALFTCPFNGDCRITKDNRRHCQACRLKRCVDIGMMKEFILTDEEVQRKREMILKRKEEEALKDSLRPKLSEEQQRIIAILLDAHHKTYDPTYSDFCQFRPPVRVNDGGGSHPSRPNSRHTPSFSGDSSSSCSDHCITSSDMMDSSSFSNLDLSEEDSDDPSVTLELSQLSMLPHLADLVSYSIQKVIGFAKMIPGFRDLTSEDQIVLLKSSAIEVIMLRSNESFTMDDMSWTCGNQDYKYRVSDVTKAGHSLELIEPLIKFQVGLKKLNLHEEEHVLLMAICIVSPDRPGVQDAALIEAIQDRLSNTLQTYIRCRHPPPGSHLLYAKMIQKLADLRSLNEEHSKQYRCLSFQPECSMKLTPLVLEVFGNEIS

The target in the experiment is human Vitamin D Receptor (VDR), VDR (gene 7421) (UniProt P11473). Put plainly: ATG_VDR_TRANS: Attagene TRANS-FACTORIAL HepG2 Assay for human Vitamin D Receptor (VDR) (AID 2283022). The protocol:
ATG_TRANS is a cell-based, multiplexed-readout assay that uses HepG2, a human liver cell line, with measurements taken at 24 hours after chemical dosing in a 24-well plate.ATG_VDR_TRANS is one of 30 assay component(s) measured or calculated from the ATG_TRANS assay. It is designed to make measurements of mRNA induction, a form of inducible reporter, as detected with fluorescence intensity signals by Reverse transcription polymerase chain reaction (RT-PCR) and Capillary electrophoresis technology.Data from the assay component ATG_VDR_TRANS was analyzed into 1 assay endpoint. This assay endpoint, ATG_VDR_TRANS, was analyzed in the positive analysis fitting direction relative to DMSO as the negative control and baseline of activity. Using a type of inducible reporter, measures of mRNA for gain-of-signal activity can be used to understand the reporter gene at the transcription factor-level as they relate to the gene VDR. Furthermore, this assay endpoint can be referred to as a primary readout, because this assay has produced multiple assay endpoints where this one serves a reporter gene function. To generalize the intended target to other relatable targets, this assay endpoint is annotated to the nuclear receptor intended target family, where the subfamily is non-steroidal.
Human liver HepG2 cells are transiently transfected with multiple reporter transcription units (MRTUs) in 6-well plates using FuGene 6 reagent (Roche; 3 ml FuGene/1 mg DNA). The MRTU constructs are regulated by a cis-regulating element (promoter). […] A major difference between the CIS and TRANS system is that in CIS activities of endogenous TFs are measured, whereas the TRANS assay evaluates changes in activities of exogenous, chimeric NR-Gal4 proteins. […] At the end of 24 hour incubation, total RNA was isolated using TriZol reagent (Invitrogen). The isolated RNA is then reverse-transcribed using oligo(dT) primer and Mo-MLV reverse transcriptase (Invitrogen) with DNAse I (Ambion) treatment for 30 min. The one-tenth of the produced cDNA was amplified by PCR using Taq DNA polymerase (Invitrogen) and two reporter sequence-specific primers. The PCR products were fluorescently labeled by primer extension with 6-arboxyfluorescein (6-FAM) 5'-labeled reporter sequence-specific primer (2 min at 95 C, 20 s at 68 C and 10 min at 72 C) and these products were digested with 5U of HpaI (New England Biolabs) for 2h at 37 C. The fragments were purified using Qiaquick PCR columns (Qiagen), analyzed on an ABI 3130xL genetic analyzer (Applied Biosystems) with peak positions identified by using a set of X-rhodamine (ROX)-labeled MapMarker1000 molecular weight standards (BioVentures). The raw capillary electrophoresis data was processed using Attagraph software (Attagene).
Regarding `O=c1n(CCO)c(=O)n(CCO)c(=O)n1CCO`, the compound was classed as inactive. `CCCCCCCCCCCCCCCC[n+]1ccccc1`: the AC50 was 26.8 µM (active). Consider `CCCCCCCCCCCSCC(=O)O`, for which the call was inactive.

Regarding `O=C1CCC(=O)N1Cl`, the call was inactive.

Regarding `CCCCCCOc1cc(C)c(O)c(C)c1C`, the call was inactive. On the same count and under the same terms, as for `NC(=O)NNC(N)=O`, the entry is “inactive”.

With `O=Cc1ccc(CO)o1`, the result was inactive. The same measure, in the same setting: as for `CC=CC(F)(F)C(F)(F)C(F)(F)F`, the entry is “inactive”; as for `O=S(=O)(O)c1ccc2cc(O)c(S(=O)(=O)O)cc2c1`, “inactive”.

Take `O=C(O)CCCC[C@@H]1SC[C@@H]2NC(=O)N[C@@H]21`: the compound was called inactive. On the same count and under the same terms, under `CCCCCCCCCCC=CC#N` stands “inactive”.

As to `COCc1c(C(C)C)nc(C(C)C)c(/C=C/[C@@H](O)C[C@@H](O)CC(=O)O)c1-c1ccc(F)cc1`, the result was inactive. Take `CC(=O)c1ccc2c(c1)CCCC2`: the call was inactive. For the compound `CCOC(=O)CC`, the result was inactive.

Turning to `N#CCc1ccc(Cl)cc1Cl`, the call was inactive. Same read-out and setting: as for `COCC(C)N` (stereo not given), the entry is “inactive”; as for `CCCCCCC1(C)CCC(=O)O1` (stereo not given), “inactive”. For `O=[N+]([O-])C1(Br)COCOC1`, the outcome was inactive. The same measure, in the same setting: as for `CC(C)C1=CC2=CC[C@@H]3[C@](C)(CCC[C@@]3(C)C(=O)O)[C@H]2CC1`, the entry is “inactive”; as for `CCCCCCCC/C=C\CCCCCCCC(=O)OCCO`, “inactive”. `OCCN(CCO)c1ccccc1`: the result was inactive. Still for that read-out and setting: under `O=C(O)CC(C(=O)O)C(CC(=O)O)C(=O)O` (stereo not given) stands “inactive”; under `O=C(/C=C/C=C/c1ccc2c(c1)OCO2)N1CCCCC1`, “inactive”. As for `O=C(O)c1cc2ccccc2nc1C(=O)O`, the outcome was inactive. Still for that read-out and setting: as for `CC(CC=O)CCCC(C)(C)O` (stereo not given), the entry is “inactive”; as for `CCOC(=O)N1CCC(=C2c3ccc(Cl)cc3CCc3cccnc32)CC1`, “inactive”. The same measure, in the same setting: under `Cc1cc(C)c(C)c(C)c1` stands “inactive”; under `C=CC(C)(C)C`, “inactive”; under `Cc1cccc(N(C)C(=S)Oc2ccc3ccccc3c2)c1`, “inactive”. On the same count and under the same terms, under `c1ccc(CNCc2ccccc2)cc1` stands “inactive”; under `COc1c2ccoc2cc2oc(=O)ccc12`, “inactive”.

As to `O=S(=O)(O)CC(O)CCl` (stereo not given), the call was inactive. The same measure, in the same setting: under `Nc1ccc(N)c(Cl)c1` stands “inactive”; under `CC(C)CC(O)Cc1ccccc1` (stereo not given), “inactive”.

Regarding `CCC(C)OC(=O)c1ccc(O)cc1` (stereo not given), the compound was classed as inactive.

For the compound `CCC(C)C=O` (stereo not given), the compound was classed as inactive.

As for `CCCCC(CC)COC(=O)c1ccccc1O` (stereo not given), the outcome was inactive.

With `c1cc(N(CC2CO2)CC2CO2)ccc1OCC1CO1` (stereo not given), the result was inactive. Consider `CCCCC(CC)COC(=O)c1ccccc1` (stereo not given), for which the outcome was inactive. Take `Oc1ccc(Cl)cc1Cc1cc(Cl)ccc1O`: the result was inactive.

These data come from PubChem BioAssay (EPA / NIEHS).
